# From PubChem BioAssay AID1788 (Vanderbilt High Throughput Screening Facility, 2009)
# Values without a mark were called inactive. No rule for the calls is given here.
# Test system: Platelet Activating Factor (PAF) (human)
# Test: PubChem AID 1788
# Details: MDS Pharma lead profiling panel, radioligand binding, at 10 µM, active compounds read high
smiles,measurement,value
CCOC(=O)N1CCC(NCCNC(=O)c2ccccc2C)CC1,inhibition,0%
